Source: PubChem BioAssay
IL1B secr inh: inflammasome signaling inhibition, IL-1 beta readout. THP-1 LPS/ATP IL-1B secretion, AlphaLISA, 16 h; active compounds read low. activity change, % at 57.5 µM. 360,000 tested, 4.7% active. AID 743279; in the data active = activity change below about -50%; inconclusive = mostly about -30% to -49%
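THP-1 cells pretreated 1 hr with compounds (up to 57.5 uM final), then stimulated with LPS (250 ng/mL final) plus ATP (1.25 mM final); secreted IL-1B measured by AlphaLISA after 16 hr, decreased signal indicating inhibition.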
HT1080-NT tox: kills 2HG-producing HT-1080-NT fibrosarcoma cells; Potency, µM (doses to about 46.1 µM), without a hit: at the top dose activity, negative = less viability, usual class: cytotoxic; HT-1080-NT fibrosarcoma viability, CellTiter-Glo ATP luminescence, 48 h; 360,000 tested, 1.6% active; AID 686970;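 also: NT is the 2HG producing partner of a matched IDH1 knockdown line; potency is read from the fitted curve at half-maximal effect; 0% = DMSO-treated cells and -100% = media-only wells without cells; nearly all actives have a fitted effect of over 55% in size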
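Toxicity toward the 2HG-producing NT line was scored as %Activity, normalised to DMSO and no-cell wells, from CellTiter-Glo luminescence after 48 hours' treatment.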
DT40 TDP1 no CPT: qHTS for Inhibitors of human tyrosyl-DNA phosphodiesterase 1 (TDP1): qHTS in cells in absence of CPT; DT40 Tdp1-/- hTDP1 cells, no CPT, ATP luminescence, 48 h; Potency, µM (top dose mostly 46.2 µM), without a hit: top-dose activity change, negative = growth inhibition, actives largely listed as inhibitors; 420,000 tested, 15% active; AID 686978, 2013; also: potency is read from the fitted curve at half-maximal effect; nearly all actives have a fitted effect of over 55% in size
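Luminescent ATP content (CellTiter-Glo) served as the growth readout. Knockout chicken DT40 cells expressing human TDP1 were exposed to compounds without camptothecin for a minimum 48 hr at 37 °C.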
HT1080 IDH1KD tx: toxicity to HT-1080 IDH1 knockdown cells (counter line) | Potency, µM (doses to about 46.1 µM), for inactives: at the top dose activity, negative = toxicity, actives largely listed as cytotoxic | AID 686971 | 360,000 tested, 2% active | HT-1080 IDH1 knockdown viability, ATP luminescence, 48 h;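 also: potency is read from the fitted curve at half-maximal effect; 0% = DMSO wells and -100% = cell-free medium wells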
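HT-1080-IDH1KD cells (IDH1 knocked down), 750/well in RPMI with 5% FBS, treated with compound 48 h at 37 degrees C. Viability by CellTiter-Glo luminescence, normalised to DMSO and no-cell wells; concentration-response curves classed.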
TDP1 cell CPT: DT40-hTDP1 cell growth loss with CPT | chicken DT40 Tdp1-/-;hTDP1 cells + 20 nM CPT, ATP luminescence, 48 h | Potency, µM (doses to about 46.2 µM), for the others: at the top dose activity change, negative = growth inhibition, most hits filed as inhibitors | 420,000 tested, 12% active | AID 686979; also: potency is read from the fitted curve at half-maximal effect; nearly all actives have a fitted effect of over 55% in size
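Chicken DT40 Tdp1-/- cells stably complemented with human TDP1 were seeded at 400 cells/well in medium containing 20 nM camptothecin, exposed to pin-transferred compounds, and grown at 37 °C for at least 48 hr. Viability was read as ATP luminescence.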
* hit, by the source's call; i = inactive; ? = inconclusive; . = no result shown; [ ] = dose if it differs, or a comment. The list is not random: actives were taken first. Their share in the collection is about 19%. Unless noted, calls follow the shape of the dose curve; as a rule, active = well fitted curve in the direction sought with a large enough effect; inconclusive = small, poorly fitted or top-dose-only effect, or another doubt; inactive = no such curve, though single readings can be large; an effect the other way counts as inactive or inconclusive. Unless noted, % is scaled to controls: 0 for no effect and ±100 for the full control effect.

SMILES | IL1B secr inh | HT1080-NT tox | DT40 TDP1 no CPT | HT1080 IDH1KD tx | TDP1 cell CPT
CCn1c2ccccc2c2cc(NC(=O)N3CCOCC3)ccc21 | -3 | -1% | ? | -12% | -22%
O=C(NC1CCCCC1)c1cc(Nc2cccc(C(F)(F)F)c2)nc2ccccc12 | . | . | ? | . | 21µM*
C=C(C)C1CC=C(C)/C(=N/NC(=O)COc2cccc3ccccc23)C1 (centres undefined) | -13 | 3% | -24% | 8% | -10%
COc1cc(OC)c2c(-c3ccccc3)cc(=O)oc2c1C(CCN1CCN(c2ccccc2)CC1)c1ccc(N(C)C)cc1 (centres undefined) | -6 | -1% | 23µM* | 4% | 15µM*
N=C1N=C(N)c2cc3ccccc3cc21 | . | . | 24µM* | . | ?
O=C(CN1CCC(n2nnc3cc(F)ccc32)CC1)N1CCc2ccccc2C1 | -62* | -30% | 15µM* | ? | ?
Cc1ccc(NS(=O)(=O)c2ccc(-n3cccn3)cc2)c(Cl)c1 | 26 | 6% | ? | 4% | ?
COc1ccc(-n2nc3c(N4CCCC(C(=O)NCc5cccc(F)c5)C4)nnc(C)c3c2C)cc1 (centres undefined) | . | . | 13µM* | . | 8.2µM*
CCc1ccccc1Nc1ncnc2ccccc12 | 31 | -11% | ? | -1% | ?
c1coc(-c2nc3nc4ccccc4nc3n2-c2ccc3c(c2)OCCO3)c1 | -7 | 10% | -24% | -1% | -26%
CCOc1ccc(-n2c(=S)sc3c(=O)[nH]c(SCC(=O)C(C)(C)C)nc32)cc1 | 36 | -23% | 18µM* | ? | 26µM*
COc1cc(NC(=O)Cn2ncc(Cl)c(Cl)c2=O)c(C)cc1[N+](=O)[O-] | -95* | 7.3µM* | 4.6µM* | 2.6µM* | 2.9µM*
COC(=O)c1cc([N+](=O)[O-])c(C)c(C)n1 | -16 | 6% | -6% | 2% | -4%
CCOc1ccccc1C1NC(=O)NC(C)=C1C(=O)OCc1ccccc1 (centres undefined) | -7 | -2% | ? | -6% | -16%
CCN(CC)S(=O)(=O)c1ccc(Cl)c(NC(=O)COC(=O)c2nc3nc(C)cc(C)n3n2)c1 | 15 | 4% | 2% | 4% | 3%
CCCC(=O)Nc1ccc(C(=O)N/N=C/c2ccc([N+](=O)[O-])o2)cc1 | 17 | 12µM* | 9.2µM* | 13µM* | 15µM*
CCNC(=O)C1(C)CCN(C(=O)c2ccccc2F)C1 (centres undefined) | 17 | 28% | 19% | 20% | -3%
NS(=O)(=O)c1ccc(N2C(=O)C(=O)/C(=C(/O)c3ccccc3)C2c2ccc(Cl)cc2)cc1 (centres undefined) | 15 | -1% | 1% | 0% | -12%
N#Cc1ccccc1OCC(=O)OCCCOC(=O)COc1ccccc1C#N | 3 | -4% | 0% | 9% | 0%
CCC(CC)CC1CN2CCc3cc(OC)c(OC)cc3C2CC1(O)CC (centres undefined) | -7 | -14% | 8.2µM* | -13% | 8.2µM*
COc1cc(OC)c(N(C)C(=O)Nc2cn(CC(C)C)c(=O)c3ccccc23)cc1Cl | . | . | 23µM* | . | 21µM*
Cc1nn(-c2ccccc2)c(OC(=O)C(C)C)c1Sc1ccc(Cl)cc1 | . | . | 10µM* | . | ?
CC1CCCC(C)N1CCCNC(=O)c1nn(C)c2c1CSc1ccccc1-2 (centres undefined) | ? | -1% | 0% | 17% | -2%
CC(=O)c1ccc(NC(=O)Cn2cc(S(=O)(=O)Cc3cccc(Cl)c3)c3ccccc32)cc1 | . | . | 23µM* | . | 23µM*
CCCCC(=NCCc1c(C)[nH]c2ccccc12)C1=C(O)CC(c2ccccc2)CC1=O (centres undefined) | ? | ? | 5.2µM* | 9.2µM* | 5.8µM*
SMILES | IL1B secr inh | HT1080-NT tox | DT40 TDP1 no CPT | HT1080 IDH1KD tx | TDP1 cell CPT
OC(c1ccc(Cl)cc1)c1ncc(-c2ccccc2Cl)[nH]1 (centres undefined) | -27 | -21% | ? | -27% | ?
COc1ccccc1OCC(=O)N/N=C/c1cccc2cccnc12 | i | -4% | 21µM* | -14% | ?
N/C(=N\OC(=O)c1ccc(=O)n(Cc2ccc(Cl)cc2)c1)c1ccccn1 | -14 | ? | ? | -4% | 21µM*
Clc1cc(Cl)cc(C2=NC(Cc3ccccc3)CO2)c1 (centres undefined) | 4 | 20% | -27% | 7% | ?
COc1ccccc1Nc1nc(N(C)c2ccccc2)nc(N)c1[N+](=O)[O-] | 14 | 21% | ? | 21% | 2%
O=C(Nc1ccccn1)c1c(O)c2cccc3c2n(c1=O)CCC3 | 19 | 2% | 15µM* | 6% | 15µM*
CCN(CC)c1ccc(NC(=O)c2ccccc2Br)cc1S(=O)(=O)Nc1ccccc1OC | -60* | 0% | 10µM* | 2% | 12µM*
O=C(COc1cc2oc(=O)c3c(c2cc1Cl)CCC3)NCc1ccncc1 | -16 | 10% | -22% | 9% | ?
COc1ccc(S(=O)(=O)NCC(c2cccs2)S(=O)(=O)c2ccccc2)cc1OC (centres undefined) | . | . | -19% | . | ?
O=C(Nc1cccc(-n2cccn2)c1)C1CCCN(Cc2cc3ccccc3[nH]2)C1 (centres undefined) | -60* | ? | ? | ? | 16µM*
COc1cc(/C=C2/C(=O)ON=C2C)cc(Cl)c1O | 3 | 23% | ? | -14% | 18µM*
Cc1ccc(S(=O)(=O)N2CCOCC2)cc1C(=O)NC(C)CCc1ccccc1 (centres undefined) | 11 | 1% | ? | -1% | -12%
CCN(CC)S(=O)(=O)c1cccc(-c2nnc(SCCOc3ccccc3)o2)c1 | -13 | ? | 21µM* | -8% | 16µM*
CCC(=O)c1ccc(OCC(=O)N2CCN(c3ncccn3)CC2)cc1 | 11 | 2% | 2% | 13% | -3%
